Results from the supplement of paper PMC9135407.
Counter-ions that a name gives are not always drawn. A number with no mark means an inactive call.

Tested on: primary human hepatic stellate cells (donor 1)
Assay: COL1A1 mRNA fold change vs DMSO (normalised to PSMB2); higher = more COL1A1 expression, active = hit call of the paper
Conditions: 48 h
Protocol: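 Secondary qRT-PCR screen in primary human HSCs (donor 1), 384-well plates, with compounds dispensed in quadruplicate and incubated for 48 h. Cells-to-CT lysates were used for multiplexed TaqMan qPCR of ACTA2 or COL1A1 with PSMB2 as reference. Fold changes versus DMSO come from a linear model (Ct_gene ~ Ct_PSMB2 + plate + chemical). A hit is defined as COL1A1 and ACTA2 FC <0.5 (FDR <0.05) with PSMB2 between 0.2 and 2.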

| SMILES | COL1A1 mRNA fold change |
| --- | --- |
| Cc1ccc(NC(=O)C(C)C)cc1C1CCN(Cc2ccc(Oc3ccc(F)c(F)c3)cc2)CC1 (33.3333 µM) | 0.0966 |
| O=S(=O)(NCCNC/C=C/c1ccc(Br)cc1)c1cccc2cnccc12 [H-89, Dihydrochloride] (11.1 µM) | 0.594 |
| Cc1ccc(S(=O)(=O)/C=C/C#N)cc1 (33.3333 µM) | 0.394 |
| O=C1Nc2ccccc2/C1=C1/Nc2ccccc2C1=O [Indirubin] (63.5333 µM) | 0.897 |
| CCCCCCCCCCCCC/C=C/[C@@H](O)[C@H](CO)N(C)C [N,N-Dimethylsphingosine] (3.33333 µM) | 0.928 |
| CCN(CC)CCOc1ccc(Cc2ccccc2)cc1 [DPPE fumarate] (33.3333 µM) | 0.51 |
| Clc1ccccc1CNCC1CCC(CNCc2ccccc2Cl)CC1 (stereo not given) (33.3333 µM) | 0.055 |
| Cc1ccc(NC(=O)c2ccc(CN3CCN(C)CC3)cc2)cc1Nc1nc(-c2cccnc2)cs1 [Masitinib (AB1010, Masivet)] (6.66667 µM) | 1.31 |
| CN(C)Cc1c(C(=O)NCCOc2ccc(C(=O)NO)cc2)oc2ccccc12 (33.3333 µM) | 0.0321 (active) |
| Cc1nc(Nc2ncc(C(=O)Nc3c(C)cccc3Cl)s2)cc(N2CCN(CCO)CC2)n1 (33.3333 µM) | 0.446 (active) |
| CNCc1ccc(-c2[nH]c3cc(F)cc4c3c2CCNC4=O)cc1 (33.3333 µM) | 0.83 |
| CN(C)CCC(c1ccc(Br)cc1)c1ccccn1 (stereo not given) [Brompheniramine maleate] (33.3333 µM) | 0.705 |
| O=C(c1ccc(/C=C/c2n[nH]c3ccccc23)cc1)N1CCNCC1 (33.3333 µM) | 0.0707 |
| C#CC1(O)CC[C@H]2[C@@H]3CCC4=CC(=O)CC[C@@H]4[C@H]3CC[C@@]21CC (stereo not given in full) [Norgestrel] (21.3333 µM) | 1.14 |
| CC[C@]1(O)C[C@@H]2CN(CCc3c([nH]c4ccccc34)[C@@](C(=O)OC)(c3cc4c(cc3OC)N(C)[C@H]3[C@@](O)(C(=O)OC)[C@H](OC(C)=O)[C@]5(CC)C=CCN6CC[C@]43[C@@H]65)C2)C1 [Vinblastine sulfate] (33.3333 µM) | 0.513 |
| CC(C)c1cc(-c2n[nH]c(=O)n2-c2ccc3c(ccn3C)c2)c(O)cc1O [Ganetespib (STA-9090)] (33.3333 µM) | 1.04 |
| CC(C)NCCCn1c(Sc2cc3c(cc2I)OCO3)nc2c(N)ncnc21 (33.3333 µM) | 0.844 |
| C[C@@H](CN1CCC(n2c(=O)[nH]c3cc(Cl)ccc32)CC1)NC(=O)c1ccc2ccccc2c1 (33.3333 µM) | 0.19 |
| C[C@@H]1CN(CCCn2c3ccccc3c3ccccc32)C[C@H](C)N1 [Rimcazole dihydrochloride] (33.3333 µM) | 0.14 |
| CN1CCC(=C2c3ccccc3C=Cc3ccccc32)CC1 [Cyproheptadine] (33.3333 µM) | 0.078 (active) |

| SMILES | COL1A1 mRNA fold change |
| --- | --- |
| CC[C@@H]1C(=O)N(C)c2cnc(Nc3ccc(C(=O)NC4CCN(C)CC4)cc3OC)nc2N1C1CCCC1 (33.3333 µM) | 0.0466 |
| CN1CCN(C2=Cc3ccccc3Oc3ccc(Cl)cc32)CC1 (33.3333 µM) | 0.416 (active) |
| COc1ccc(NS(=O)(=O)c2sc3ccc(Cl)cc3c2C)cc1N1CCNCC1 (33.3333 µM) | 0.0858 (active) |
| NS(=O)(=O)C#Cc1ccccc1 [Pifithrin->m] (33.3333 µM) | 0.18 |
| COC(=O)C[C@](O)(CCCC(C)(C)O)C(=O)O[C@@H]1C(OC)=C[C@]23CCCN2CCc2cc4c(cc2[C@H]13)OCO4 [Homoharringtonine] (33.3333 µM) | 0.0354 (active) |
| O=C(O[C@H]1CN2CCC1CC2)N1CCc2ccccc2[C@@H]1c1ccccc1 [Solifenacin succinate] (33.3333 µM) | 0.375 (active) |
| O=C(Nc1cc(C(F)(F)F)cc(C(F)(F)F)c1)c1cc(Cl)ccc1O (33.3333 µM) | 0.203 (active) |
| CC(/C=C/C(=O)NO)=C\[C@@H](C)C(=O)c1ccc(N(C)C)cc1 [Trichostatin A] (3.33333 µM) | 0.405 (active) |
| CCN(CC)CC#CCOC(=O)C(O)(c1ccccc1)C1CCCCC1 (stereo not given) [Oxybutynin chloride] (16.9333 µM) | 0.755 |
| Cc1[nH]c(/C=C2\C(=O)Nc3ccc(S(=O)(=O)N(C)c4cccc(Cl)c4)cc32)c(C)c1C(=O)N1CCN(C)CC1 (33.3333 µM) | 0.254 (active) |
| CNCCCC12CCC(c3ccccc31)c1ccccc12 [Maprotiline hydrochloride] (33.3333 µM) | 0.0732 (active) |
| Cn1cc(C2=C(c3ccc(Cl)cc3Cl)C(=O)NC2=O)c2ccccc21 (33.3333 µM) | 2.59 |
| [O-][S+](c1ccccc1)c1ccc2nnnn2n1 (stereo not given) (33.3333 µM) | 0.0868 |
| CN(C)CCCCC(=O)Nc1ccc(NC(=S)NC(=O)c2ccc(C(C)(C)C)cc2)cc1 [Tenovin-6] (33.3333 µM) | 0.00938 |
| Cc1ccc(-c2ccc3c(ccc4sc5c(c43)NC[C@@H](C)NC5=O)n2)cn1 (33.3333 µM) | 1.21 |
| CN1CCC(CNc2ccc3ncc(-c4cccc(OC(F)(F)F)c4)n3n2)CC1 (6.66667 µM) | 0.552 |
| CN(C)C/C=C(/c1ccc(Br)cc1)c1cccnc1 [Zimelidine dihydrochloride] (11.1 µM) | 2.1 |
| Cc1cccc(Nc2nc(-c3ccncc3)cs2)c1 (11.1 µM) | 0.552 |
| Cc1cc(Nc2cc(N3CCN(C)CC3)nc(/C=C/c3ccccc3)n2)n[nH]1 (11.1 µM) | 0.343 |
| CCCCc1oc2ccccc2c1C(=O)c1cc(I)c(OCCN(CC)CC)c(I)c1 (33.3333 µM) | 0.057 (active) |
